# Screening results deposited in PubChem by National Center for Advancing Translational Sciences (NCATS).
# Mito fusion yeast – mitochondrial division inhibition or fusion activation | 320,000 tested, 0.23% active | Potency, µM (series often up to 46.1 µM), most hits filed as activators | S. cerevisiae fusion-defective mutant growth rescue, CellTiterGlo 48 h; active = well fitted activation curve with a large enough effect; inconclusive = small, poorly fitted or top-dose-only effect; inactive = no such curve, though single readings can be large or run the other way; also: nearly all actives have a fitted effect of over 45% in size
#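 Temperature-sensitive fusion-defective S. cerevisiae (e.g. fzo1-1, mgm1-5) were grown with compound in YPEG medium (3% ethanol, 3% glycerol) for 48 hours at 37C. Growth rescue was measured as viability by CellTiterGlo luminescence after 10 minutes at ambient.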
# Six1-Eya2 blk – blocks human Six1 binding to Eya2. activity change, % (concentration not given with the values). 360,000 tested, 0.56% active. AID 651725. AlphaScreen GST-Six1/His-Eya2 binding, biochemical; hits give low values. Q15475+O00167
# Target sequence (O00167 whole entry, looked up): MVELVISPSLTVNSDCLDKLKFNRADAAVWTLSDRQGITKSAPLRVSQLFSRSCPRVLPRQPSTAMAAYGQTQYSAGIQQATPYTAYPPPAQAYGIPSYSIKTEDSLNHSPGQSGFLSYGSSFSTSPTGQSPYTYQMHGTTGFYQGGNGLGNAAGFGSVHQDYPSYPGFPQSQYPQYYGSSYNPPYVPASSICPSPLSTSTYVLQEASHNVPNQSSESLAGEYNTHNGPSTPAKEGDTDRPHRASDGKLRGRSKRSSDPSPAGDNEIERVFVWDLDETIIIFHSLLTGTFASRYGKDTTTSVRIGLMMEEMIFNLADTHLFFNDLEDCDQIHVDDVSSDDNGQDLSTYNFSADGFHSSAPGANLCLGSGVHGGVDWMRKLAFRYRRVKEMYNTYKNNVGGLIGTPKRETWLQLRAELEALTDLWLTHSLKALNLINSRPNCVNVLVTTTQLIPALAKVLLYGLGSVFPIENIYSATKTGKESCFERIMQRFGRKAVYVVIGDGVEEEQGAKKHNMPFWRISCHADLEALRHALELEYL
# Target sequence (Q15475 whole entry, looked up): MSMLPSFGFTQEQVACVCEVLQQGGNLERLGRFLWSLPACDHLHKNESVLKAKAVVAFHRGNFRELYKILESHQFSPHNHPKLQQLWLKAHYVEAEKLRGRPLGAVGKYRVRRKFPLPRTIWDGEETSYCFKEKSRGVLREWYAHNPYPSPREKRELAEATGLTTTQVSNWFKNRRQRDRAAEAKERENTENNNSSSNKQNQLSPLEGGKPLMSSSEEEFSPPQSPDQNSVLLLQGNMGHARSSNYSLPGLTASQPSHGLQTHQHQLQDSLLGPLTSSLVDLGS
#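 Homogeneous AlphaScreen proximity assay pairing GST-Six1 with His-tagged Eya2 (added as 5X mix: 250 nM and 500 nM) in 50 mM Tris pH 8.0, 300 mM NaCl, 1 mM TCEP. Glutathione donor and nickel acceptor beads; 1 h, 37 °C, dark.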
# MBNL1 CUG block – inhibitors of human MBNL1 binding to CUG repeat RNA; 280,000 tested, 0.036% active; TR-FRET MBNL1-His/biotin-(CUG)12 binding, 665/545 ratio; AID 2675; Potency, µM (top dose mostly 57.5 µM), most hits filed as inhibitors; active = well fitted inhibition curve with a large enough effect in the signal ratio, with a control signal flat, not every such curve was filed as active; inconclusive = small, poorly fitted or top-dose-only effect, or effect the other way, or a change in a side signal; inactive = no such curve, though single readings can be large or run the other way; the % refers to the signal ratio
#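 TR-FRET between His-tagged MBNL1 and biotin-(CUG)12 RNA, detected with Tb anti-His antibody (0.055 ng/ul) and streptavidin-XL665 (5 nM), 60 min at room temperature. Compounds titrated 92 nM to 58 uM; 665/545 nm ratio normalized to buffer and complex controls.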
# uPA generation – inhibitors of cell surface uPA generation | 330,000 tested, 0.31% active | AID 540303 | cell surface uPA generation assay, qHTS | Potency, µM (titrated, usually from 38.3 µM), most hits filed as inhibitors; active = well fitted inhibition curve with a large enough effect; inconclusive = small, poorly fitted or top-dose-only effect; inactive = no such curve, though single readings can be large or run the other way; tested in mouse RAW 264.7 cells; also: nearly all actives have a fitted effect of over 55% in size
# CtBP-E1A inh – inhibitors of CtBP/E1A interaction; AlphaScreen GST-E1A/His-CtBP binding, 1536-well; hits give low values; activity change, % (no concentration beside the values); 340,000 tested, 0.49% active; AID 651724
#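 In 5 uL wells, 23 nL compound meets equimolar GST-E1A and His-CtBP (5X stock 125 nM each) for 2 h, 37 °C. Beads (5X, 50 ug/mL) then 1 h, 37 °C, dark.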
# Hits are given with their value; . = inactive; ? = inconclusive; / = not tested or not shown; ! = a repeat was not active; [ ] = dose if it differs, or a comment. Only some compounds are listed: those with a hit (about 1.1% of all), similar ones and a draw of the others. Rule as the data show it, unless noted: active = activity change below about -65%; inconclusive = mostly about -30% to -63%; inactive = weaker than that.
SMILES,Mito fusion yeast,Six1-Eya2 blk,MBNL1 CUG block,uPA generation,CtBP-E1A inh
C=CCN1CCc2c(cc(O)c(O)c2Br)[C@@H](c2ccccc2)C1,16µM,.,/,?,.
O=C(N/N=C/c1ccccc1C(=O)O)c1ccncc1,.,.,.,.,.
Cc1cc(C)n2c(NC3CCCCC3)c(-c3ccccn3)nc2n1,/,-78.0,/,/,?
Cc1c(C(=O)Oc2cccc3cccnc23)cccc1[N+](=O)[O-],.,-88.5,.,.,.
CC(C)C1CC(CCNCc2ccc(N(C)C)cc2)(c2ccccc2)CCO1 (stereo not given),.,-65.4,.,.,?
COc1cccc(C(=O)NCC(c2cccs2)N2CCc3ccccc32)c1 (stereo not given),15.8µM,?,/,?,?
Cc1nc(-c2ccc(NC(=O)c3ccccc3)cc2)cs1,.,.,.,2.2µM,.
O=c1c2ccccc2sc2ccc(C#CC3(O)CCCCC3)cc12,/,.,/,2.51µM,.
CC1(C(=O)NS(=O)(=O)C2CC2)CCCN(C(=O)c2cccc(OC(F)(F)F)c2)C1 (stereo not given),/,.,/,/,.
O=C1c2cccc(Cl)c2C(=O)c2c1cccc2N1CCCC1,/,-91,/,.,-90
Cc1cccc(OCC(=O)NCC(=O)N/N=C/c2cc(Br)ccc2OCc2ccccc2)c1,?,.,/,.,.
COc1cc2c(cc1OC)C(C)N(C(=O)c1c(C)noc1C)CC2 (stereo not given),.,.,.,5.01µM,/
Cc1ccc(C(O)c2ncc(-c3ccc(F)cc3)[nH]2)cc1F (stereo not given),/,.,/,/,.
COc1ccc(/C=N/NC(=O)c2ccn[nH]2)cc1Cn1nc(C)c([N+](=O)[O-])c1C,.,.,.,.,/
CN1/C(=C\C(=O)Nc2ccc(F)cc2)C(C)(C)c2ccccc21,10µM,.,.,.,.
N=C1CCCC1C(=S)SCCC(N)=O (stereo not given),/,.,/,/,.
O=C(Oc1cccc2cccnc12)c1cccc([N+](=O)[O-])c1,.,-68.9,.,.,-74.8
Cc1cccc(OCC(=O)NCC(=O)N/N=C/c2ccc(O)cc2O)c1,.,-84.7,.,?,/
CS(=O)(=O)Nc1ccc2c(c1)[C@H]1C[C@H](CC(=O)NCc3ccccc3)O[C@H](CO)[C@H]1O2,/,.,/,/,.
O=c1[nH]c(Nc2ccccc2Cl)cc2ccccc12,/,.,/,.,.
CSc1nc2ccc(NC(=O)c3ccc(F)c(F)c3)cc2s1,.,.,.,.,.
COc1cc2c(cc1OC)C1O[C@](CCCCN3C(=O)c4ccccc4C3=O)(C2)OC2=C1C(=O)OC1(CCCCC1)C2,.[9.22 µM],/,.[11.5 µM],/,/
Cn1c(N2CCN(S(=O)(=O)c3ccc(F)cc3)CC2)nc2ccccc21,11.2µM,.,.,.,.
CC(=O)Nc1ccc(NC(=O)COC(=O)c2c(C)nn(-c3ccccc3)c2C)cc1,.,.,/,.,.
COc1cccc(/C=N/n2c(-c3cc(C)[nH]n3)n[nH]c2=S)c1O,.,-68,.,.,-81
SMILES,Mito fusion yeast,Six1-Eya2 blk,MBNL1 CUG block,uPA generation,CtBP-E1A inh
CC(C)c1ccccc1NC(=S)NCCCn1ccnc1,1.58µM,.,.,.,.
CC1=C(C(=O)N2CCCCCC2)CC(CC(=O)NCC2CCCCC2)C(=O)N1Cc1ccc(F)cc1 (stereo not given),/,.,/,/,.
O=C(Cn1nnc(-c2ccccc2)n1)N/N=C/c1cc([N+](=O)[O-])ccc1O,.,?,.,.,.
COc1cccc(CN2CCC2(C)C(=O)Nc2ccc3c(c2)CCN3C(C)=O)c1F (stereo not given),/,.,/,/,.
Cc1ccc(S(=O)(=O)/N=C2\C=C(Nc3ccc(O)cc3)C(=O)c3ccccc32)cc1,/,-77.5,/,.,-69.2
CCN1CCN(c2ncnc3c2cnn3-c2ccccc2)CC1,.,.,.,.,.
O=C(O)c1ccc2c(c1)C(=O)N([C@H](Cc1c3ccccc3cc3ccccc13)C(=O)O)C2=O,.,/,/,/,/
COc1ccc(CNC(=O)CSc2cccc3cccnc23)cc1,.,.,.,.,.
O=C(COc1ccccc1)NCC(=O)N/N=C/c1cc(Br)ccc1OCc1ccccc1,18µM,.,.,.,.
S=c1[nH]nc(-c2ccccn2)n1/N=C/c1ccccc1,.,?,.,.,.
O=C(Nc1ccccc1)c1cc(C2CCCCN2S(=O)(=O)Cc2cccc(C(F)(F)F)c2)on1 (stereo not given),/,.,/,/,.
Cc1cccc(C)c1-n1nnnc1-c1nc2cc3ccccc3cc2[nH]c1=O,/,?,/,/,.
COc1cc([N+](=O)[O-])cc(/C=N\NC(=O)C2COc3ccccc3O2)c1O (stereo not given),.,-89,/,.,/
O=C(Cc1ccc(NC(=O)C2CCN(C(=O)C3CCCCC3)CC2)cc1)Nc1cccc(C(=O)N2CCCCC2)c1,/,.,/,.,.
NC(=S)NN=Cc1nccc2c(C(F)(F)F)cccc12,/,-74.8,/,/,-71.8
C/C=C(\C)C(=O)NCCN1C2=NC[C@H](C(C)C)N2C[C@H]1Cc1ccc(O)cc1,.,.,.,.,.
COc1cc(Nc2ccn3nccc3n2)cc(OC)c1OC,/,.,/,/,.
Cc1ccc(S(=O)(=O)/N=C2/NC(=O)/C(=C\c3ccccc3)S2)cc1,/,.,/,.,.
CC(C)(C)S(=O)N1Cc2cc(CO)ccc2[C@H]1CCO (stereo not given in full),/,.,/,/,.
O=C(Nc1ccccc1)N1N=C(c2cccs2)CC1c1cccs1 (stereo not given),11µM,.,?,.,.
O=C(CN1CC(=O)Oc2ccccc21)OCC(=O)c1ccc(Br)cc1,/,-90.7,/,.,-86.7
O=C(CCN1C(=O)/C(=C/c2ccccc2Cl)SC1=S)NC1C=CS(=O)(=O)C1 (stereo not given),.,.,?,7.9µM,/
Cc1cc(=O)[nH]c(N/N=C/c2cc(C)n(CC(F)(F)F)c2C)n1,.,.,.,0.25µM,/
CCC(C)[C@H](NC(=O)OC(C)(C)C)C(=O)N/N=C/c1cccc2nccnc12 (stereo not given in full),.,.,?,/,.
COc1ccc(C2C=C(C34CC5CC(CC(C5)C3)C4)NC(=S)N2)cc1 (stereo not given),11µM,.,?,.,.
SMILES,Mito fusion yeast,Six1-Eya2 blk,MBNL1 CUG block,uPA generation,CtBP-E1A inh
O=C(/C=C/c1ccccc1Cl)Nc1cccc(O)c1,.,.,.,4.5µM,/
O=C(CSc1cccc2cccnc12)Nc1ccc(S(=O)(=O)N2CCOCC2)cc1,.,-88.2,?,.,-92.6
Cc1ccc(Cl)c(Nc2ccccc2C(=O)O)c1Cl,5.2µM!,.,?,.,.
O=C(NCCc1ccccc1)c1ccc(Cn2c(SCc3cccc(F)c3)nc3cccnc32)cc1,.,/,/,/,/
O=C(Nc1cc(=O)[nH]c(=O)[nH]1)c1cc(Cl)ccc1Cl,.,.,.,3.5µM,.
O=[N+]([O-])c1cccc(C=NNc2ccc3ccccc3n2)c1O,/,-91,/,.,-95
CNS(=O)(=O)c1cc2c3c(cccc3c1)C(=O)NC2=O,.,.,?,7.1µM,/
Cc1nonc1C(=O)N/N=C/c1ccc(O)cc1O,.,-90.0,.,.,/
